Laboratory results: PubChem BioAssay
The source made the active and inactive calls.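 The calls were made as follows, unless noted: active = inhibition of the reporter signal at or above 50%; inactive = inhibition below 50%.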

Experiments:
[1] = inhibitors of TNFa-induced NFkB p65 translocation, primary screen, imaging, HUVEC, MLSMR starter and 10KST1 sets (AID 438;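 active = inhibition above 20% together with a positive visual image hit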;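 also: compound added about 3h40 before a 20 min TNFalpha stimulation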;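 as to inhibition: signal is the nuclear over cytoplasmic p65 intensity ratio per well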); settings: HUVEC TNFa-induced p65 nuclear translocation; cell count: measured here: nuclei count (cytotoxicity indicator), at 2.08 µM; inhibition: at 2 µM, stronger effect = higher value, 0% TNFa-plus-vehicle, 100% no-TNFa wells
[2] = inhibitors of mutant huntingtin aggregation, primary screen, imaging, exon1htt(103Q)mCFP cells, high-content imaging (AID 483;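 active = visual image review flags a hit and inhibition of aggregation exceeds 20%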;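 also: compound exposure lasted 3 days before fixation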;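 as to nuclei count: percent of the per-plate median nuclei count of sample wells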); settings: exon1htt(103Q)mCFP cell line, aggregate imaging, at 2 µM; inhibition of aggregation: stronger effect = higher value; nuclei count: measured here: cell count, toxicity
[3] = inhibitors of E-selectin induction by TNFa, primary screen, imaging, HUVEC, immunofluorescence, MLSMR starter and 10KST1 sets (AID 487;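 active = visually confirmed hit in the image check and inhibition above 20%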;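 as to inhibition: signal is fraction of cell area covered by stained E-selectin grains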;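 as to nuclei count: 100% = median nuclei count of all wells on the same plate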); settings: HUVEC TNFalpha-induced E-selectin immunofluorescence imaging, at 2 µM; inhibition: stronger effect = higher value; nuclei count: measured here: cell number, toxicity
[4] = target: Voltage-gated potassium channel subunit beta-2 (Rattus norvegicus) (UniProt P62483); experiment: KvBeta enzyme negative modulators, primary screen, biochemical, NADPH fluorescence (AID 622;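 active = fluorescence slope higher than the sample average by over 3 SD, cut at about -0.22 in these data, passing the limit was not always enough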;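 also: slope of raw intensity against log time taken from 70 to 1610 s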); settings: recombinant KvBeta, 4-cyanobenzaldehyde reduction, at 10 µM, stronger effect = higher value
[5] = target: Voltage-gated potassium channel subunit beta-2 (Rattus norvegicus) (UniProt P62483); experiment: KvBeta positive modulators, primary screen, biochemical, NADPH fluorescence (AID 623;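 active = NADPH fluorescence slope more negative than the mean of all samples by about 3 SD, 99.7% confidence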;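 also: fluorescence intensity change per second fitted from 20 to 320 s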); settings: Recombinant KvBeta, NADPH fluorescence decrease slope, 10 min; at 10 µM; stronger effect = lower value
[6] = target: Alpha-2C adrenergic receptor (Homo sapiens) (UniProt P18825); experiment: modulators of alpha2C/GIRK thallium flux, primary screen, cell-based, HEK293 alpha2C/GIRK1/2 (AID 624;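 active = fluorescence slope after compound addition differing from the mean of all screened samples at 99.7% confidence, in either direction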;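 also: slope of fluorescence ratio to pre-addition baseline per second over 15 to 24 s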); settings: thallium flux BTC fluorescence, at 10 µM, actives lie on both sides
[7] = inhibitors of Sendai virus-induced IRF3 signaling, primary screen, TLR/RLR signaling modifier project, cell-based, Sendai virus stimulus, luciferase, 10K MLSCN set (AID 602276;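 active = inhibition at or above 50% at 10 µM; inactive = inhibition below 50%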;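 also: firefly luciferase from ISG56 promoter only with Renilla not read in this screen; 0% = Sendai virus plus DMSO and 100% = medium plus DMSO without virus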); settings: HEK293 RL24 IRF3 luciferase reporter, at 10 µM, stronger effect = higher value
[8] = inhibitors of poly I:C-induced TLR3 signaling, primary screen, cell-based, poly I:C stimulus, luciferase, 10K MLSCN set (AID 602277); settings: HEK293-TLR3 RL24 IRF3 luciferase reporter, at 10 µM, stronger effect = higher value

Sequence of Voltage-gated potassium channel subunit beta-2 (Rattus norvegicus) (P62483 whole entry, looked up): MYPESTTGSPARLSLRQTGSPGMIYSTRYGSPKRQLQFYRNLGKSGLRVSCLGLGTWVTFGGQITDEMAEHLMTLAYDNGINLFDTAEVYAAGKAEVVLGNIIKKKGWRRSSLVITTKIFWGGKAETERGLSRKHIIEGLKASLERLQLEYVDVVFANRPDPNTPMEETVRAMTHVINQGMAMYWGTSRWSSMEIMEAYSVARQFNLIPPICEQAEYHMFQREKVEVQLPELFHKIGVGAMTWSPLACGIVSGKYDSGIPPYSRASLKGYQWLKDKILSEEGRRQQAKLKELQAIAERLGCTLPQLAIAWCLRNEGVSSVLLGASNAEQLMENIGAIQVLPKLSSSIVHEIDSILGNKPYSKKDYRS
Sequence of Alpha-2C adrenergic receptor (Homo sapiens) (P18825 whole entry, looked up): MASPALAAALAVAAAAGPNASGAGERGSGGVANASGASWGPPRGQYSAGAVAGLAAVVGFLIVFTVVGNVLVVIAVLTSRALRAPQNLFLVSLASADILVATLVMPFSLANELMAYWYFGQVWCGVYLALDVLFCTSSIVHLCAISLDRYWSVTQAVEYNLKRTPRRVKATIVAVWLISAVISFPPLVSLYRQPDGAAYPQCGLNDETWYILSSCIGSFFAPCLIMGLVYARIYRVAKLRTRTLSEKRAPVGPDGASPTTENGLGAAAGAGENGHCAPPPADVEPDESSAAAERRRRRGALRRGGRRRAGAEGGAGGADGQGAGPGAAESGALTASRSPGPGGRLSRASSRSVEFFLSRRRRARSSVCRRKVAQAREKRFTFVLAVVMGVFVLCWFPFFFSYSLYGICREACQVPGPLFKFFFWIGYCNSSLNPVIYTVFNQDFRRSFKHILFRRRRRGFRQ

Which cell count [1] does the source give for CC(C)Cc1cc(C(=O)Nc2c(F)cc(F)cc2Br)no1 here?
The cell count was 783.

And the inhibition [1]?
The inhibition was 7.4% (inactive).

And the inhibition of aggregation [2]?
Its inhibition of aggregation is -5% (inactive).

And the nuclei count [2]?
Its nuclei count is 114%.

What about the inhibition [3] of the same compound?
Its inhibition is -4.5% (inactive).

And the nuclei count [3]?
Its nuclei count is 120%.

What about the fluorescence slope [4] of the same compound?
Its fluorescence slope is -0.594 (inactive).

What about the NADPH fluorescence slope [5] of the same compound?
Its NADPH fluorescence slope is 3.8e-06 (inactive).

What about the slope [6] of the same compound?
The slope was 0.00483 (inactive).

What about the inhibition [7] of the same compound?
The inhibition was -6.27% (inactive).

What about the inhibition [8] of the same compound?
Its inhibition is 2.03% (inactive).

What does the source list for Cc1cccc(Cc2nnc(NC(=O)c3cccc(S(=O)(=O)N4CCOCC4)c3)s2)c1?
cell count [1]: 424; inhibition [1]: -5.5% (inactive); inhibition of aggregation [2]: -0.5% (inactive); nuclei count [2]: 106%; inhibition [3]: 0.9% (inactive); nuclei count [3]: 126%; fluorescence slope [4]: -0.422 (inactive); NADPH fluorescence slope [5]: -7.5e-06 (inactive); slope [6]: 0.00421 (inactive); inhibition [7]: 14.3% (inactive); inhibition [8]: 30.6% (inactive)

With O=C1CCCC(O)=C1C=Nc1ccc2c(c1)oc1ccccc12 as the compound, how does the cell count [1] read?
Its cell count is 403.

And the inhibition [1]?
Its inhibition is 1.7% (inactive).

What about the inhibition of aggregation [2] of the same compound?
The inhibition of aggregation was -0.4% (inactive).

What about the nuclei count [2] of the same compound?
The nuclei count was 95.2%.

And the inhibition [3]?
Its inhibition is 24.8% (inactive).

And the nuclei count [3]?
Its nuclei count is 106%.

What about the fluorescence slope [4] of the same compound?
Its fluorescence slope is -0.09 (active).

What about the NADPH fluorescence slope [5] of the same compound?
The NADPH fluorescence slope was 1.4e-05 (inactive).

And the slope [6]?
The slope was 0.00678 (inactive).

And the inhibition [7]?
The inhibition was -23% (inactive).

And the inhibition [8]?
The inhibition was -100% (inactive).

Which cell count [1] does the source give for O=C(Nc1ccc2c(c1)OCCO2)c1ccco1 here?
Its cell count is 337.

What about the inhibition [1] of the same compound?
The inhibition was -3.5% (inactive).

What about the inhibition of aggregation [2] of the same compound?
The inhibition of aggregation was -13.9% (inactive).

What about the nuclei count [2] of the same compound?
The nuclei count was 118%.

What about the inhibition [3] of the same compound?
Its inhibition is 6.1% (inactive).

What about the nuclei count [3] of the same compound?
Its nuclei count is 102%.

What about the fluorescence slope [4] of the same compound?
The fluorescence slope was -0.488 (inactive).

What about the NADPH fluorescence slope [5] of the same compound?
Its NADPH fluorescence slope is -3.7e-05 (inactive).

And the slope [6]?
Its slope is 0.00709 (inactive).

And the inhibition [7]?
The inhibition was -48.4% (inactive).

What about the inhibition [8] of the same compound?
The inhibition was -81.4% (inactive).

For Cc1ccc(CCNC(=O)C2CCN(S(=O)(=O)c3c(C)nn(C)c3C)CC2)cc1, which cell count [1] is on record?
The cell count was 621.

And the inhibition [1]?
The inhibition was 6.1% (inactive).

What about the inhibition of aggregation [2] of the same compound?
Its inhibition of aggregation is -21.9% (inactive).

And the nuclei count [2]?
The nuclei count was 105%.

What about the inhibition [3] of the same compound?
Its inhibition is -8.4% (inactive).

What about the nuclei count [3] of the same compound?
Its nuclei count is 116%.

And the fluorescence slope [4]?
Its fluorescence slope is -0.618 (inactive).

What about the NADPH fluorescence slope [5] of the same compound?
Its NADPH fluorescence slope is -5.1e-06 (inactive).

And the slope [6]?
Its slope is 0.00762 (inactive).

And the inhibition [7]?
The inhibition was -5.1% (inactive).

What about the inhibition [8] of the same compound?
Its inhibition is 6.19% (inactive).

Which results are given for O=C(O)c1ccc(COc2ccc(Cl)cc2)o1?
cell count [1]: 262; inhibition [1]: -3.3% (inactive); inhibition of aggregation [2]: 10.6% (inactive); nuclei count [2]: 81%; inhibition [3]: -24% (inactive); nuclei count [3]: 88.3%; fluorescence slope [4]: -0.49 (inactive); NADPH fluorescence slope [5]: -3e-05 (inactive); slope [6]: 0.00685 (inactive); inhibition [7]: -14.7% (inactive); inhibition [8]: -60.9% (inactive)

With CCOc1ccc2nc(NC(=O)CSc3nc4ccccc4c(=O)n3Cc3ccco3)sc2c1 as the compound, how does the cell count [1] read?
Its cell count is 654.

And the inhibition [1]?
Its inhibition is -6.1% (inactive).

And the inhibition of aggregation [2]?
The inhibition of aggregation was -5.6% (inactive).

And the nuclei count [2]?
The nuclei count was 115%.

And the inhibition [3]?
The inhibition was -65.7% (inactive).

And the nuclei count [3]?
Its nuclei count is 132%.

What about the fluorescence slope [4] of the same compound?
The fluorescence slope was -0.413 (inactive).

What about the NADPH fluorescence slope [5] of the same compound?
Its NADPH fluorescence slope is 9.6e-06 (inactive).

What about the slope [6] of the same compound?
Its slope is 0.00934 (active).

What about the inhibition [7] of the same compound?
The inhibition was 15.6% (inactive).

What about the inhibition [8] of the same compound?
Its inhibition is 10% (inactive).

Which results are given for CC1=Nn2c(nnc2-c2ccccn2)SC1?
cell count [1]: 378; inhibition [1]: 4.8% (inactive); inhibition of aggregation [2]: -0.1% (inactive); nuclei count [2]: 68.5%; inhibition [3]: -158% (inactive); nuclei count [3]: 198%; fluorescence slope [4]: -0.443 (inactive); NADPH fluorescence slope [5]: -4.3e-05 (inactive); slope [6]: 0.00557 (inactive); inhibition [7]: 7.81% (inactive); inhibition [8]: 11.5% (inactive)

For O=S(NCc1ccco1)C12CC3CC(CC(C3)C1)C2 (centres undefined), which cell count [1] is on record?
Its cell count is 426.

And the inhibition [1]?
Its inhibition is 12.5% (inactive).

What about the inhibition of aggregation [2] of the same compound?
Its inhibition of aggregation is 1.2% (inactive).

And the nuclei count [2]?
The nuclei count was 102%.

What about the inhibition [3] of the same compound?
The inhibition was -2.2% (inactive).

What about the nuclei count [3] of the same compound?
The nuclei count was 101%.

What about the fluorescence slope [4] of the same compound?
Its fluorescence slope is -0.582 (inactive).

And the NADPH fluorescence slope [5]?
Its NADPH fluorescence slope is -2e-07 (inactive).

And the slope [6]?
Its slope is 0.00485 (inactive).

And the inhibition [7]?
Its inhibition is -5.22% (inactive).

What about the inhibition [8] of the same compound?
Its inhibition is 0.485% (inactive).

Which results are given for O=C(Nc1ccccc1C(=O)N1CCN(c2ccccc2)CC1)c1ccco1?
cell count [1]: 300; inhibition [1]: -5.1% (inactive); inhibition of aggregation [2]: 6.3% (inactive); nuclei count [2]: 98.2%; inhibition [3]: -73.2% (inactive); nuclei count [3]: 111%; fluorescence slope [4]: -0.605 (inactive); NADPH fluorescence slope [5]: -2.1e-05 (inactive); slope [6]: 0.00253 (inactive); inhibition [7]: 0.26% (inactive); inhibition [8]: -6.86% (inactive)

For Cc1nn(C)c(C)c1CNC(=O)c1cc2n(n1)C(C(F)(F)F)CC(c1cccs1)N2 (centres undefined), which cell count [1] is on record?
Its cell count is 565.

What about the inhibition [1] of the same compound?
The inhibition was 1.9% (inactive).

And the inhibition of aggregation [2]?
Its inhibition of aggregation is -16.5% (inactive).

And the nuclei count [2]?
The nuclei count was 95.1%.

And the inhibition [3]?
Its inhibition is -65% (inactive).

And the nuclei count [3]?
The nuclei count was 115%.

What about the fluorescence slope [4] of the same compound?
The fluorescence slope was -0.583 (inactive).

What about the NADPH fluorescence slope [5] of the same compound?
The NADPH fluorescence slope was -6.9e-05 (inactive).

What about the slope [6] of the same compound?
Its slope is 0.00578 (inactive).

And the inhibition [7]?
Its inhibition is -2.09% (inactive).

And the inhibition [8]?
Its inhibition is -24.4% (inactive).

For CC(=O)c1ccc(-n2nnnc2SCC(=O)N2CCc3ccccc3C2)cc1, which cell count [1] is on record?
Its cell count is 434.

And the inhibition [1]?
Its inhibition is -12.9% (inactive).

And the inhibition of aggregation [2]?
The inhibition of aggregation was 12.1% (inactive).

What about the nuclei count [2] of the same compound?
Its nuclei count is 104%.

What about the inhibition [3] of the same compound?
The inhibition was 0% (inactive).

And the nuclei count [3]?
Its nuclei count is 93.6%.

What about the fluorescence slope [4] of the same compound?
The fluorescence slope was -0.51 (inactive).

What about the NADPH fluorescence slope [5] of the same compound?
Its NADPH fluorescence slope is 2.1e-05 (inactive).

What about the slope [6] of the same compound?
Its slope is 0.0053 (inactive).

What about the inhibition [7] of the same compound?
The inhibition was 2.55% (inactive).

And the inhibition [8]?
The inhibition was 5.8% (inactive).

With Cc1oc(C(=O)O)cc1CSCc1cc(C(=O)O)c(C)o1 as the compound, how does the cell count [1] read?
Its cell count is 403.

And the inhibition [1]?
The inhibition was -9.3% (inactive).

And the inhibition of aggregation [2]?
Its inhibition of aggregation is -21.1% (inactive).

And the nuclei count [2]?
Its nuclei count is 102%.

What about the inhibition [3] of the same compound?
Its inhibition is -15.5% (inactive).

What about the nuclei count [3] of the same compound?
The nuclei count was 118%.

What about the fluorescence slope [4] of the same compound?
Its fluorescence slope is -0.508 (inactive).

What about the NADPH fluorescence slope [5] of the same compound?
The NADPH fluorescence slope was 3.2e-05 (inactive).

What about the slope [6] of the same compound?
The slope was 0.00721 (inactive).

What about the inhibition [7] of the same compound?
Its inhibition is -20.7% (inactive).

And the inhibition [8]?
Its inhibition is -5.67% (inactive).

Which cell count [1] does the source give for CCOC(=O)C1CCCN(C(=O)c2ccc(CS(=O)(=O)c3ccc(Br)cc3)o2)C1 (centres undefined) here?
The cell count was 509.

And the inhibition [1]?
The inhibition was -3% (inactive).

What about the inhibition of aggregation [2] of the same compound?
Its inhibition of aggregation is -0.5% (inactive).

And the nuclei count [2]?
The nuclei count was 108%.

And the inhibition [3]?
The inhibition was -61.3% (inactive).

What about the nuclei count [3] of the same compound?
The nuclei count was 111%.

And the fluorescence slope [4]?
Its fluorescence slope is -0.422 (inactive).

And the NADPH fluorescence slope [5]?
Its NADPH fluorescence slope is -7.7e-05 (inactive).

And the slope [6]?
The slope was 0.00523 (inactive).

And the inhibition [7]?
Its inhibition is 4.84% (inactive).

What about the inhibition [8] of the same compound?
The inhibition was 25.8% (inactive).
